Assay results published in PubChem BioAssay (EPA / NIEHS).
Results filed as inconclusive are left out. Active and inactive are the calls of the source. The calls were made as follows, unless noted: active = hit-call score of the fitted dose curve at least 0.9, where 1 is the maximum; inconclusive = response in the unintended direction; inactive = score below 0.9.

Columns and labels:
[1] = ATG_VDRE_CIS: Attagene CIS-FACTORIAL HepG2 Assay for human Vitamin D Receptor Element (VDRE) (AID 2282968; active = hit-call score of the fitted dose curve at least 0.9, where 1 is the maximum; inactive = score below 0.9); details: HepG2 VDRE cis-reporter transcription, actives raise or lower the signal
Summary of the method: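 Transiently transfected HepG2 cells carrying cis-regulated reporter transcription units were exposed for 24 h. Reporter mRNA was measured by RT-PCR with fluorescent labelling and capillary electrophoresis, and fitted in both directions against DMSO.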

[2] = molecular target: Nuclear receptor subfamily 1 group I member 3 (Homo sapiens) (UniProt Q14994); assay: ATG_CAR_TRANS: Attagene TRANS-FACTORIAL HepG2 Assay for human Constitutive Androstane Receptor (CAR) (AID 2282969); details: HepG2 Attagene TRANS-FACTORIAL CAR reporter;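 also: activators raise reporter mRNA above DMSO so AC50 marks induction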
Sequence of Nuclear receptor subfamily 1 group I member 3 (Homo sapiens) (Q14994 whole entry, looked up, the tested form may be a part): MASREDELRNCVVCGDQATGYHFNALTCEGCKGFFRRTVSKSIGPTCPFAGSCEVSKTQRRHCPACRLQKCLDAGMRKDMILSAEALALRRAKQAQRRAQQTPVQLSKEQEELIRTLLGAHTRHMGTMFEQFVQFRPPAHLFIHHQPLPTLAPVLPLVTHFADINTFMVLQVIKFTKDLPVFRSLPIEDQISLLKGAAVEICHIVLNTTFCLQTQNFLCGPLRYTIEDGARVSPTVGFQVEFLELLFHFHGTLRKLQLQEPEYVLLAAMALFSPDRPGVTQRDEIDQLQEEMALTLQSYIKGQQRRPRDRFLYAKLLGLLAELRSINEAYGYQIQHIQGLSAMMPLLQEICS
Summary of the method: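 HepG2 cells transiently transfected with GAL4-UAS reporter units; TRANS format reads activity of exogenous chimeric NR-Gal4 protein. After 24 h dosing, reporter mRNA quantified by RT-PCR, 6-FAM labelling and capillary electrophoresis; gain of signal fitted against DMSO.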

[3] = molecular target: Estrogen receptor (Homo sapiens) (UniProt P03372); assay: ATG_ERa_TRANS: Attagene TRANS-FACTORIAL HepG2 Assay for human Estrogen Receptor alpha (ERa) (AID 2282970); details: HepG2 Attagene TRANS ERa GAL4 reporter, mRNA
Sequence of Estrogen receptor (Homo sapiens) (P03372 whole entry, looked up, the tested form may be a part): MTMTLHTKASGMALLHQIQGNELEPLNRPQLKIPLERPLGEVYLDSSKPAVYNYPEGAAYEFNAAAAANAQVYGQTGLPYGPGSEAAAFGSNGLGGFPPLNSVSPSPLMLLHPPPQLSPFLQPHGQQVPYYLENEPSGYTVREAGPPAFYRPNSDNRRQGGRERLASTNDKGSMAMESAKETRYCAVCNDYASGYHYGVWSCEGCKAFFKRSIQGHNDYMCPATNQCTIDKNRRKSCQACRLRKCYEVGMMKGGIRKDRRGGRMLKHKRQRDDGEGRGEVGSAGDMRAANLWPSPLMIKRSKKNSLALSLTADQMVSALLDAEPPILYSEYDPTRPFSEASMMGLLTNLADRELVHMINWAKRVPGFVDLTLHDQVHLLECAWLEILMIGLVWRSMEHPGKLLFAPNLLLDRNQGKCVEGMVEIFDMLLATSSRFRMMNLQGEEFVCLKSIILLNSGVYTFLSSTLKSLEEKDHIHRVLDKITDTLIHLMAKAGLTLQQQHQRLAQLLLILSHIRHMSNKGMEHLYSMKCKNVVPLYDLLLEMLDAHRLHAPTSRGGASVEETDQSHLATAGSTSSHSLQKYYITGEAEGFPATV
Summary of the method: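 HepG2 cells transiently transfected with multiplexed GAL4-UAS reporter units read out chimeric NR-Gal4 activity. After 24 h compound exposure, reporter mRNA was quantified by RT-PCR, 6-FAM labeling, HpaI digestion and capillary electrophoresis, relative to DMSO.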

[4] = molecular target: Androgen receptor (Homo sapiens) (UniProt P10275); assay: ATG_AR_TRANS: Attagene TRANS-FACTORIAL HepG2 Assay for human Androgen Receptor (AR) (AID 2282973); details: HepG2 Attagene TRANS-FACTORIAL AR reporter transcription
Sequence of Androgen receptor (Homo sapiens) (P10275 whole entry, looked up, the tested form may be a part): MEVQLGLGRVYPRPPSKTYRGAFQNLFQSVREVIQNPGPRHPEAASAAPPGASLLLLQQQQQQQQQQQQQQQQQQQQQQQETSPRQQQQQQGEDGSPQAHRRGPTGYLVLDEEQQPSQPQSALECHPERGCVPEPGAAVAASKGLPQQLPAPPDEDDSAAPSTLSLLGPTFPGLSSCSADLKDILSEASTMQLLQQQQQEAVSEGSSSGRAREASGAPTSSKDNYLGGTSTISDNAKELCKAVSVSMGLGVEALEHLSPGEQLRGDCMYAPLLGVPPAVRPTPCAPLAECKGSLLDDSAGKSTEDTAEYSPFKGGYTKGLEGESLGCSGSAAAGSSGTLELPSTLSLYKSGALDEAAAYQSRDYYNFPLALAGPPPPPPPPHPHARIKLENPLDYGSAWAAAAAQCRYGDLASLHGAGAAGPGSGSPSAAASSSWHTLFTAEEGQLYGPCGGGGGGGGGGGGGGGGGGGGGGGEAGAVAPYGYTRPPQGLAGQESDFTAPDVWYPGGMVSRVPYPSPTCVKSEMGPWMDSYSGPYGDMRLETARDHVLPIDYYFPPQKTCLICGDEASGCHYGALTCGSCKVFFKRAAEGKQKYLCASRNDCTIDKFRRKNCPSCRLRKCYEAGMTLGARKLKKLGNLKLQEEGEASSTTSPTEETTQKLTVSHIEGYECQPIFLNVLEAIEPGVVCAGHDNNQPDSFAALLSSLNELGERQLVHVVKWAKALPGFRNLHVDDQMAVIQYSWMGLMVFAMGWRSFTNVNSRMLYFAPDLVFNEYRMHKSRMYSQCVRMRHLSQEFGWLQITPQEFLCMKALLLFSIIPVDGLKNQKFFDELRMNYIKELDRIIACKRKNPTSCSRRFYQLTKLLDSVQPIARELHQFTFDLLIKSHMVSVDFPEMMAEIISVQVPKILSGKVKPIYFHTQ
Summary of the method: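 HepG2 cells transiently transfected with AR-Gal4 chimera and GAL4-UAS reporter units; chemical exposure 24 h. Reporter mRNA quantified by RT-PCR with fluorescent labelling and capillary electrophoresis; gain-of-signal fitted against DMSO.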

[5] = ATG_M_19_TRANS: Attagene TRANS-FACTORIAL HepG2 Assay for M19 Transcription Factor (Internal Marker) (AID 2282974); details: HepG2 Attagene TRANS-FACTORIAL M19 internal marker reporter
Summary of the method: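 Using RT-PCR and capillary electrophoresis, reporter mRNA from transiently transfected human HepG2 cells was quantified following 24 h exposure; activity was fitted in the positive direction against DMSO.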

[6] = molecular target: Glucocorticoid receptor (Homo sapiens) (UniProt P04150); assay: ATG_GR_TRANS: Attagene TRANS-FACTORIAL HepG2 Assay for human Glucocorticoid Receptor (GR) (AID 2282978); details: HepG2 Attagene TRANS GR reporter, mRNA transcription;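 also: activators score as hits since higher reporter transcript over DMSO is fitted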
Sequence of Glucocorticoid receptor (Homo sapiens) (P04150 whole entry, looked up, the tested form may be a part): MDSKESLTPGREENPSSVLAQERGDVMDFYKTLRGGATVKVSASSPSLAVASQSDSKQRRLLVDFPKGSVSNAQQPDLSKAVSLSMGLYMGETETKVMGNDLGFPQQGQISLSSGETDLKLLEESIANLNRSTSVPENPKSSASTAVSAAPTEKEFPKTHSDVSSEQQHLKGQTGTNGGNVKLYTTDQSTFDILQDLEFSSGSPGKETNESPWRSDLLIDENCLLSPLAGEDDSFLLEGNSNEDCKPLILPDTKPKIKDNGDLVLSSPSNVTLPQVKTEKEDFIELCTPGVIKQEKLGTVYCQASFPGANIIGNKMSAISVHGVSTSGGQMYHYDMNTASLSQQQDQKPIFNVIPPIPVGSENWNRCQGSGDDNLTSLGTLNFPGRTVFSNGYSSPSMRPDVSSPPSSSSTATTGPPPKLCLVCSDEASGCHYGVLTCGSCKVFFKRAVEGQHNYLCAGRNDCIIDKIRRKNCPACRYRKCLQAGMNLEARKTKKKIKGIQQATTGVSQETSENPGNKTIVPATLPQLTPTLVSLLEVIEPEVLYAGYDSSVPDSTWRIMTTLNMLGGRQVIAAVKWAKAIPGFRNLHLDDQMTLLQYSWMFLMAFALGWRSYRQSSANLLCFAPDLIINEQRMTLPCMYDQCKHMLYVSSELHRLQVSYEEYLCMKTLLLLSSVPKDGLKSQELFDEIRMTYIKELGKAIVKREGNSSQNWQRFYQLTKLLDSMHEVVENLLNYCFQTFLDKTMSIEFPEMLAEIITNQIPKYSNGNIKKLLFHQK
Summary of the method: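 Exogenous NR-GAL4 fusion activity was assessed through induced GAL4-UAS reporter transcripts in transfected human HepG2 cells, quantified after 24 h by RT-PCR and fluorescent capillary electrophoresis with DMSO as baseline.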

[7] = molecular target: X-box-binding protein 1 (Homo sapiens) (UniProt P17861); assay: ATG_Xbp1_CIS: Attagene CIS-FACTORIAL HepG2 Assay for human X-box Binding Protein 1 (XBP1) (AID 2282972; active = hit-call score of the fitted dose curve at least 0.9, where 1 is the maximum; inactive = score below 0.9); details: HepG2 XBP1 cis-element reporter, Attagene multiplex; actives raise or lower the signal
Sequence of X-box-binding protein 1 (Homo sapiens) (P17861 whole entry, looked up): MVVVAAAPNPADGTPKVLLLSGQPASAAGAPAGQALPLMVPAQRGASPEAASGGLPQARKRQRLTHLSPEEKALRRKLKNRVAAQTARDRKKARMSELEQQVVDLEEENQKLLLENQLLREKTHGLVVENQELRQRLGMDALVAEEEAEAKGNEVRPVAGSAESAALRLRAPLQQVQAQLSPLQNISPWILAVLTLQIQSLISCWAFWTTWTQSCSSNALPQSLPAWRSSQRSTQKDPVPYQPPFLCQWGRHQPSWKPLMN
Summary of the method: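 HepG2, transient MRTU transfection (cis-promoter driven), 24 h compound exposure. Total RNA → oligo(dT) RT → PCR → 6-FAM labeling → HpaI cut → CE. Bidirectional fit vs DMSO.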

[8] = ATG_GAL4_TRANS: Attagene TRANS-FACTORIAL HepG2 Assay for GAL4 (Internal Marker) (AID 2282976); details: HepG2 Attagene TRANS GAL4 internal marker reporter
Summary of the method: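 Background-control readout: GAL4-UAS reporter transcript in transiently transfected HepG2 cells after 24 h compound exposure. Measured by RT-PCR, 6-FAM primer extension, HpaI digest and capillary electrophoresis; gain-of-signal fit versus DMSO.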

[9] = molecular target: Steroid hormone receptor ERR1 (Homo sapiens) (UniProt P11474); assay: ATG_ERRa_TRANS: Attagene TRANS-FACTORIAL HepG2 Assay for human Estrogen-Related Receptor alpha (ERRa) (AID 2282971); details: HepG2 Attagene TRANS reporter, ERRa transactivation
Sequence of Steroid hormone receptor ERR1 (Homo sapiens) (P11474 whole entry, looked up, the tested form may be a part): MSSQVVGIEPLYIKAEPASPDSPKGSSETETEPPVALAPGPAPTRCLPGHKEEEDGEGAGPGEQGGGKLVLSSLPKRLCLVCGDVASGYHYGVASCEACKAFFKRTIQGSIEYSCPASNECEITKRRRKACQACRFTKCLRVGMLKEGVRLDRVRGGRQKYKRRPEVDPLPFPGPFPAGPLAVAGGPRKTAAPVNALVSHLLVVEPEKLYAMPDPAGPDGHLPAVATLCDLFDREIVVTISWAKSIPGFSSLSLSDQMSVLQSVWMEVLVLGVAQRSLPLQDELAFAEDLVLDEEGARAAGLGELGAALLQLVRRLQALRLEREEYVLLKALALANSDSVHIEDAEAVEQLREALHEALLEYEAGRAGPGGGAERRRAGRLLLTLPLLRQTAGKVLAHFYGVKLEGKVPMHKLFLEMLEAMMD
Summary of the method: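 HepG2 cells transiently transfected with GAL4-UAS reporter units and chimeric NR-Gal4 constructs; after 24 hour compound incubation, reporter mRNA quantified by RT-PCR, fluorescent labelling and capillary electrophoresis, gain of signal versus DMSO.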

[10] = molecular target: Estrogen-related receptor gamma (Homo sapiens) (UniProt P62508); assay: ATG_ERRg_TRANS: Attagene TRANS-FACTORIAL HepG2 Assay for human Estrogen-Related Receptor gamma (ERRg) (AID 2282977); details: HepG2 Attagene TRANS reporter, ERRg transactivation;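 also: hits increase reporter signal over DMSO so potencies reflect activators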
Sequence of Estrogen-related receptor gamma (Homo sapiens) (P62508 whole entry, looked up, the tested form may be a part): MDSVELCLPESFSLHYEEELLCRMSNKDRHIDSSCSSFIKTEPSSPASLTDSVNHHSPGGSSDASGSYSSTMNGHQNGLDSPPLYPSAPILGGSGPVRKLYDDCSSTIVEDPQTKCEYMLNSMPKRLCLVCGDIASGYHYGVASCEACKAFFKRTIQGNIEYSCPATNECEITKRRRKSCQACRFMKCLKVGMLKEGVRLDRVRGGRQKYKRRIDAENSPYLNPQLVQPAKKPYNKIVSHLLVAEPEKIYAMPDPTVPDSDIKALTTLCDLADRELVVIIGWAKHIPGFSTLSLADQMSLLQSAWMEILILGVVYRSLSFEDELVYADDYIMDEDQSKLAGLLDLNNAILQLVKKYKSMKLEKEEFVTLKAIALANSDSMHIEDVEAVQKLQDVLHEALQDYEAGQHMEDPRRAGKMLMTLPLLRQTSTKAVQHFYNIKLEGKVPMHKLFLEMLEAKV
Summary of the method: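 Transfect HepG2 with multiple GAL4-UAS reporter transcription units; dose chemicals 24 h; isolate RNA, reverse-transcribe with oligo(dT), PCR-amplify, label with 6-FAM, digest with HpaI; size fragments by capillary electrophoresis. DMSO serves as negative control.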

CN(C1CCCCC1)C1CCCCC1
outcome [1]: inactive
outcome [2]: inactive
outcome [3]: inactive
outcome [4]: inactive
outcome [5]: inactive
outcome [6]: inactive

O=S1OC[C@@H]2[C@H](CO1)[C@]1(Cl)C(Cl)=C(Cl)[C@@]2(Cl)C1(Cl)Cl (stereo partly drawn)
AC50 [1]: 6.07 µM (active)
outcome [2]: inactive
AC50 [3]: 3.77 µM (active)
AC50 [7]: 100 µM (active)
outcome [6]: inactive

CC(F)(F)CC(F)(F)F
outcome [1]: inactive
outcome [2]: inactive
outcome [7]: inactive
outcome [4]: inactive
outcome [8]: inactive
outcome [6]: inactive

CCCCN(CCCCO)N=O
outcome [1]: inactive
outcome [2]: inactive
AC50 [3]: 8.41 µM (active)
outcome [8]: inactive
outcome [6]: inactive

O=C(NC(=O)c1c(F)cccc1F)Nc1cc(Cl)c(F)c(Cl)c1F
outcome [1]: inactive
outcome [2]: inactive
outcome [7]: inactive

O=C(CCl)NCO
outcome [1]: inactive
outcome [2]: inactive
outcome [9]: inactive
outcome [7]: inactive
outcome [5]: inactive
outcome [8]: inactive

Cc1cccc(OP(=O)(Oc2cccc(C)c2)Oc2cccc(C)c2)c1
AC50 [1]: 4.85 µM (active)
outcome [2]: inactive
outcome [7]: inactive
outcome [5]: inactive

c1ccc2c(c1)Oc1ccccc1O2
outcome [1]: inactive
outcome [2]: inactive
outcome [7]: inactive

CC(c1ccccc1)(c1ccc(O)cc1)c1ccc(O)cc1
AC50 [1]: 1.8 µM (active)
AC50 [3]: 0.145 µM (active)
outcome [9]: inactive
AC50 [7]: 15 µM (active)
outcome [5]: inactive
outcome [6]: inactive

BrCc1ccc(Br)cc1
outcome [1]: inactive
outcome [2]: inactive
outcome [7]: inactive
outcome [8]: inactive

Cc1cc(Cl)ccc1O
outcome [1]: inactive
outcome [2]: inactive
outcome [7]: inactive
outcome [5]: inactive
outcome [6]: inactive

CC[N+](CC)(CC)CC
outcome [1]: inactive
outcome [2]: inactive
outcome [7]: inactive
outcome [8]: inactive
outcome [6]: inactive

O=C1c2ccccc2C(=O)C1C(=O)C(c1ccccc1)c1ccc(Cl)cc1 (stereo not drawn)
AC50 [1]: 2.93 µM (active)
outcome [3]: inactive
outcome [9]: inactive
AC50 [7]: 5.66 µM (active)
outcome [4]: inactive
AC50 [5]: 163 µM (active)
outcome [6]: inactive

Nc1ccc(N)cc1
outcome [1]: inactive
outcome [2]: inactive
outcome [7]: inactive
outcome [5]: inactive
outcome [8]: inactive

O=C(CCl)Nc1ccccc1
AC50 [1]: 43.7 µM (active)
outcome [3]: inactive
AC50 [7]: 22 µM (active)
outcome [4]: inactive

CCOc1ccc(N)cc1
outcome [1]: inactive
outcome [3]: inactive
outcome [9]: inactive
outcome [7]: inactive
outcome [5]: inactive

C#CCO
outcome [1]: inactive
outcome [2]: inactive
outcome [7]: inactive
outcome [8]: inactive

N#CCCC(Br)(C#N)CBr (stereo not drawn)
AC50 [1]: 43.9 µM (active)
outcome [3]: inactive
outcome [9]: inactive
AC50 [7]: 57.9 µM (active)
outcome [5]: inactive
outcome [6]: inactive

[Cl][Sn]([c]1ccccc1)([c]1ccccc1)[c]1ccccc1
AC50 [1]: 0.24 µM (active)
outcome [3]: inactive
AC50 [7]: 0.242 µM (active)
outcome [4]: inactive

C=C(C)C(=O)OCCCCOC(=O)C(=C)C
outcome [1]: inactive
outcome [3]: inactive
outcome [9]: inactive
outcome [5]: inactive
outcome [8]: inactive

OC(c1ccc(Cl)cc1)(c1ccc(Cl)cc1)c1cccnc1
outcome [1]: inactive
outcome [3]: inactive
outcome [7]: inactive
outcome [4]: inactive
outcome [5]: inactive
outcome [8]: inactive

CCOP(=O)(OCC)SCCSCC
outcome [1]: inactive
outcome [3]: inactive
outcome [9]: inactive

C=C(C)[C@@H]1CC=C(C=O)CC1
outcome [1]: inactive
outcome [3]: inactive
outcome [9]: inactive

COc1ccc([N+](=O)[O-])cc1O
outcome [1]: inactive
outcome [3]: inactive
outcome [7]: inactive
outcome [4]: inactive
outcome [8]: inactive
outcome [6]: inactive

C1CN2CCN1CC2
outcome [1]: inactive
outcome [2]: inactive
outcome [5]: inactive
outcome [8]: inactive

O=C(Nc1ccc(Br)cc1)c1cc(Br)cc(Br)c1O
AC50 [1]: 6.47 µM (active)
outcome [3]: inactive
outcome [9]: inactive
outcome [5]: inactive
outcome [8]: inactive

N#Cc1ccncc1
outcome [1]: inactive
outcome [3]: inactive
outcome [9]: inactive
outcome [7]: inactive
outcome [8]: inactive
outcome [6]: inactive

O=C(NC(=O)c1c(F)cccc1F)Nc1cc(Cl)c(OC(F)(F)C(F)C(F)(F)F)cc1Cl (stereo not drawn)
outcome [1]: inactive
outcome [3]: inactive

CC(C)(C#N)N=NC(C)(C)C#N
outcome [1]: inactive
outcome [2]: inactive
outcome [7]: inactive
outcome [5]: inactive
outcome [6]: inactive

CC(=O)C(F)(F)C(F)(F)F
outcome [1]: inactive
outcome [3]: inactive
outcome [7]: inactive
outcome [4]: inactive
outcome [8]: inactive
outcome [6]: inactive

O=[N+]([O-])c1cc([As](=O)(O)O)ccc1O
outcome [1]: inactive
outcome [3]: inactive
outcome [9]: inactive
outcome [7]: inactive
outcome [8]: inactive
outcome [6]: inactive

CCOc1cc(C=O)ccc1O
outcome [1]: inactive
outcome [2]: inactive
outcome [7]: inactive
outcome [5]: inactive
outcome [8]: inactive
outcome [6]: inactive

N#Cc1cccnc1
outcome [1]: inactive
outcome [3]: inactive
outcome [9]: inactive
outcome [7]: inactive
outcome [5]: inactive
outcome [8]: inactive

CN(CCCC(O)c1cccnc1)N=O (stereo not drawn)
outcome [1]: inactive
outcome [3]: inactive
outcome [7]: inactive
outcome [4]: inactive
outcome [5]: inactive

CCOC(=O)C(SP(=S)(OC)OC)c1ccccc1 (stereo not drawn)
outcome [1]: inactive
outcome [2]: inactive
outcome [7]: inactive
outcome [5]: inactive
outcome [8]: inactive
outcome [10]: inactive

C=CC(=O)NC(C)(C)CC(C)=O
outcome [1]: inactive
outcome [2]: inactive
outcome [8]: inactive

ClCCN1CCOCC1
outcome [1]: inactive
outcome [3]: inactive
outcome [7]: inactive

[F][Sn]([c]1ccccc1)([c]1ccccc1)[c]1ccccc1
AC50 [1]: 0.332 µM (active)
outcome [3]: inactive
AC50 [7]: 0.326 µM (active)
outcome [5]: inactive
